Pf Dd2 growth: Plasmodium falciparum Dd2 growth inhibition. Potency, µM (doses to about 28.9 µM), for inactives: at the highest dose activity, negative = inhibition, actives largely listed as inhibitors. actives 4.3% (n = 120,000). P. falciparum Dd2 growth, SYBR Green, 72 h; active means well fitted inhibition curve with a large enough effect;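 further: plate controls were DMSO vehicle for no effect and reference drug for full effect; nearly all actives have a fitted effect of over 65% in size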
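Infected erythrocytes (Dd2, 0.3% parasitemia, 2.5% hematocrit final) are added to compound in RPMI-1640/Albumax II medium, grown 72 h at 37C in low oxygen, then lysed with saponin/Triton-X containing SYBR Green and read by fluorescence.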
An asterisk follows results filed as active; i = inactive; ! = a repeat was not active; [ ] = remark or other dose. Shown is part of a subset that was picked to be rich in hits. Potency means the concentration at half of the fitted maximal effect.

SMILES	Pf Dd2 growth
O=C(OCc1ccccc1)N1CCCC2(C1)C(=NC1CCCC1)NC(=O)N2c1cc(F)cc(F)c1 (stereo not given)	-28.4%
O=C1N(C2CCOCC2)C[C@H]2CN(Cc3ccccc3F)CCN12	-4.4%[44.1 µM]
CN(CC1CCOCC1)C(=O)c1cccc(F)c1	37.5%
COc1cc(NC(=O)N2CCCC(Cn3cnc4cccnc43)C2)cc(OC)c1OC (stereo not given)	i
COc1ccccc1Cn1c(-c2ccc(Cl)cc2)nc(C)c(CCO)c1=O	-8.1%
O=C(NCCCN1CCOCC1)c1noc(-c2ccc[nH]c2=O)n1	i
C[S+](=O)([O-])N1Cc2ccccc2CC2(CCCN(Cc3ccccn3)C2)C1 (stereo not given)	-29.4%
CCc1cccc(-n2c(=O)c3cccnc3n2CC(=O)NCc2ccccc2)c1	1µM*
O=C(NC[C@H]1O[C@H](Cc2cc(-c3ccccc3)on2)CC[C@@H]1O)N1CCOCC1	3.1%[44.1 µM]
C=CCc1ccccc1OCCN(C)Cc1ccc(S(C)(=O)=O)cc1	-14.1%
O=C(N[C@H]1CCN2C(=O)c3cc(-c4ccsc4)ccc3NC(=O)[C@H]12)C1CCCC1	i
COC(=O)c1ccc(NC(=O)Cn2nc3n(c2=O)CCCC3)cc1	i
O=C(C1CCCN(C2CCN(c3nc4ccccc4o3)CC2)C1)N1CCSCC1 (stereo not given)	-2.2%
Cn1nnnc1SCCCNCc1cc(Br)ccc1OCc1ccccc1	11.2µM*
CC1=C(C(N)=O)C(c2ccc(F)cc2)n2nc(-c3ccc(N(C)C)cc3)nc2N1 (stereo not given)	10µM*
O=C(NC1CCCC1)c1ccc2c(=O)n(Cc3ccccc3)c(SCc3cccc(F)c3)nc2c1	17.4%
COc1ccc(C(=O)Nc2nc3c(s2)C[C@@H]2[C@](C)(CO)[C@H](O)CC[C@@]2(C)[C@@H]3CC(=O)NCCNC(C)=O)cc1	i
CCCc1noc(-c2cccn3c(CNC(=O)Cc4ccc(Cl)cc4)nnc23)n1	-0.7%
CCNC(=O)NC[C@H]1O[C@H](Cc2cc(CN(C)Cc3ccccc3)on2)CC[C@@H]1O	i
C=CCNC(=O)N[C@H]1C[C@@H](C(=O)N[C@H](Cc2c[nH]c3ccccc23)C(N)=O)N(C(=O)c2cccn2C)C1	21.2%
CC(C)NC(=O)c1nc(-c2cccc(C(F)(F)F)c2)c2ccccn12	-10.4%[44.1 µM]
COc1cc(=O)n2c(c1C(=O)Nc1ccc(F)c(Cl)c1)CCCC2	51.0%
COCCN1C(=O)CS(=O)C12CCN(C(=O)Nc1ccc3c(c1)OCCO3)CC2 (stereo not given)	i
COc1ccc(-c2nc(-c3ccccc3)nc3c2CN(C(=O)c2ccc(C(F)(F)F)cc2)CC3)cc1	8.91µM*
CC(C)(C)n1nnnc1C1CC2(CCOCC2)C(=O)N1Cc1cccs1 (stereo not given)	11.2%
SMILES	Pf Dd2 growth
CN(Cc1cccc(CCN)c1)Cc1cccc2ncccc12	7.08µM*
CN1CCCC2(CCN(S(=O)(=O)c3ccc4[nH]c(=O)[nH]c4c3)C2)C1=O (stereo not given)	-3.8%
Cc1cccc(NC(=O)c2cc3n(n2)CC(c2ccc(Cl)cc2)OC3)c1C (stereo not given)	-14.9%
Cc1ccc(C(=O)N2CCc3sc(C(=O)O)cc3C2)cc1	17.7%
CC(C)(C)n1nc(C2CCOCC2)nc1C1=NNC(=O)CC1	10.4%
COc1ccccc1C(=O)Nc1ccnn1C1CCN(c2cnccn2)CC1	-13.8%
CN(C)[C@@H]1CN(C(=O)c2nccn2C)CC[C@@H]1CO	20.0%
Cc1ccnc(C(NC(=O)CCc2cc3n(n2)CCCNC3)C2CC2)c1 (stereo not given)	-5.5%
O=C(N1CCC(Cc2nc(C3CC3)n[nH]2)CC1)C1(c2ccccc2)CC1	i
CC1Oc2ccc(NC(=O)c3ccc4c(c3)OCO4)cc2CN(Cc2ccccc2)C1=O (stereo not given)	-21.3%
CCC(=O)N1CCCC(c2nc(-c3ccccc3)no2)CCNC(=O)CC1 (stereo not given)	30.8%
CCOCCn1cnc(-c2ccccc2)c1-c1cccc(C#N)c1	i
Cc1ccc(-c2cn3c(n2)CO[C@@H](CNCc2ccc(-c4ccccn4)cc2)C3)cc1	12.6µM*
Cc1ccc(-n2c(-c3ccco3)nc3c(cnn3-c3ccccc3C)c2=O)cc1	i
CCCCNc1ccc(-c2nc(-c3ccco3)no2)cc1[N+](=O)[O-]	13.5%
Cc1cc2nc3n(c(=O)c2n1CC(=O)NCc1cccc(Br)c1)CCCCC3	-17.5%
CN(Cc1ncc[nH]1)C(=O)C1CCC(=O)N(CCN2CCOCC2)C1 (stereo not given)	22.3%
CCOC(=O)C1CCCN(S(=O)(=O)c2cc(Br)cc3c2N(C(C)=O)CC3)C1 (stereo not given)	21.0%
CCN(C(=O)c1cc2c(=O)oc3ccc(C)cc3c2s1)c1cc(OC)ccc1OC	1.2%
Cc1ccc(CNC(=O)CSc2nc3n[nH]c(C)c3c(=N)n2-c2ccccc2Cl)cc1	3.55µM*
COc1ccc(CN2CCC[C@H]2c2nc(-c3ccnc(N4CCOCC4)c3)no2)cc1	-25.9%[44.1 µM]
